# Screening results deposited in PubChem BioAssay by National Center for Advancing Translational Sciences (NCATS).
# NIH3T3 tox – NIH 3T3 cell cytotoxicity | NIH 3T3 viability, CellTiter-Glo ATP luminescence, 48-72 h | Potency, µM (highest dose often 96.7 µM), inactives show at the highest dose activity change, negative = cytotoxicity, usual class: inhibitors | actives 4.3% (n = 94,000) | AID 1345082; also: nearly all actives have a fitted effect of over 55% in size
#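 Viability of NIH 3T3 cells after 48 or 72 hr compound treatment at 37 °C was assessed by CellTiter-Glo, with luminescence imaged following a 10 min room-temperature step.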
# FLuc inh – Photinus pyralis luciferase inhibition; actives 2.5% (n = 76,000); Potency, µM (highest dose often 115 µM), most hits filed as inhibitors; P08659; AID 1347043; purified P. pyralis luciferase, luminescence, biochemical; also: nearly all actives have a fitted effect of over 65% in size
#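 Inhibitors were tested against purified firefly luciferase in a biochemical, low-substrate format (both substrates at 10uM) and luminescence measured with a CCD imager.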
# SNCA viab count – cell viability loss counter-screen. actives 0.12% (n = 150,000). HEK-293-SNCA-luc viability, GF-AFC fluorescence, 24 h. Potency, µM (titrated, usually from 57.1 µM), inactives show at the top dose activity change, negative = cytotoxicity, hits mostly cytotoxic. AID 1671193;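 also: 0% = DMSO-treated cells and -100% = medium-only wells without cells; nearly all actives have a fitted effect of over 30% in size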
#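 Cytotoxicity counterscreen: after 24 h compound treatment of genome-edited SNCA-luciferase HEK-293 cells, live-cell protease substrate GF-AFC read by fluorescence after 30 min; activity scaled between DMSO (0%) and medium-only (-100%), curves Hill-fitted.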
# NPR1 antag – blocks ANP-stimulated signaling of human Npr1 receptor | P16066 | HEK293 hNpr1 GloSensor cGMP, ANP-stimulated luminescence | Potency, µM (series often up to 46.3 µM), without a hit: at the highest dose activity change, negative = inhibition, actives largely listed as inhibitors | actives 1.6% (n = 76,000); calls by dose curve; also: nearly all actives have a fitted effect of over 60% in size
# Target sequence (P16066 whole entry, looked up): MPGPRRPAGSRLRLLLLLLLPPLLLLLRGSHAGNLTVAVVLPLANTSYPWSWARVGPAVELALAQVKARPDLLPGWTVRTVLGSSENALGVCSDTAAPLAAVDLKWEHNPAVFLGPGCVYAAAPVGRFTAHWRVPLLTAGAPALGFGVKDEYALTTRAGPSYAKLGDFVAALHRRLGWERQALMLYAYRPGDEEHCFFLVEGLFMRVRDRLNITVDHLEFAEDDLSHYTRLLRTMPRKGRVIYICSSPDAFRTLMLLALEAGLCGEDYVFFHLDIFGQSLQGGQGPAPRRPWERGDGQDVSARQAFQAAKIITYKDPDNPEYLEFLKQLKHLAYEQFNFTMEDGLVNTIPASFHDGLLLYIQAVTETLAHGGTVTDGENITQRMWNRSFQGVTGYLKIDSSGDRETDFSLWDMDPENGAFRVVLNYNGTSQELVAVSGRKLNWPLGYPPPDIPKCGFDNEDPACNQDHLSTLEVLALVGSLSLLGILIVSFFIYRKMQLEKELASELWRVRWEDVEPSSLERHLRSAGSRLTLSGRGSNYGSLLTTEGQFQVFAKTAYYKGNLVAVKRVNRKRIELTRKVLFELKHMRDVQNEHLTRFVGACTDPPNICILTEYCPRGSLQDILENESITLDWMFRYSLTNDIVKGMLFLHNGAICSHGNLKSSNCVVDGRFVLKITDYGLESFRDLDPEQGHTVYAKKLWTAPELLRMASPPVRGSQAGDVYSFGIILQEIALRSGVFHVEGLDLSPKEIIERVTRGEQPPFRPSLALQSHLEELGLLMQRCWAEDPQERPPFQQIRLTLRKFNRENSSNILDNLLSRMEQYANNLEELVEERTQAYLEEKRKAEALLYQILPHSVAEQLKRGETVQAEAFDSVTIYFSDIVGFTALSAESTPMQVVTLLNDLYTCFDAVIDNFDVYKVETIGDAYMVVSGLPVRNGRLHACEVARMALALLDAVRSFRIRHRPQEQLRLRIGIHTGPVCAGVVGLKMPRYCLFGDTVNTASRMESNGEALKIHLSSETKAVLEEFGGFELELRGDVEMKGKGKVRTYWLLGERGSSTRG
#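 Compound pre-incubated 30 min at room temperature on GloSensor-loaded HEK293 cells stably carrying hNpr1 and the pGS-40F cGMP biosensor. Stimulation uses hNppA at 0.1 nM final; luminescence is taken at baseline and 20 min post-agonist.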
# HEK293 tox – HEK 293 cell cytotoxicity; HEK 293 viability, ATP luminescence (CellTiter-Glo), 48-72 h; Potency, µM (highest dose often 115 µM), inactives show at the highest dose activity change, negative = cytotoxicity, actives largely listed as inhibitors; actives 6.6% (n = 94,000); AID 1345083; also: nearly all actives have a fitted effect of over 60% in size
#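 Cells seeded first (HEK 293, 250 cells/well), then compound added by pintool. Incubation ran 48 or 72 hr at 37 degree Celsius. CellTiter-Glo was added and luminescence imaged after 10 min at room temperature.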
# SNCA expr inh – SNCA gene expression inhibition; Potency, µM (doses to about 57.2 µM), for the others: at the highest dose activity change, negative = inhibition, hits mostly inhibitors; AID 1671194; HEK-293 SNCA-luciferase knock-in, luminescence, 24 h; actives 0.17% (n = 140,000);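 also: plate controls were DMSO cells for no effect and cell-free wells for full effect; nearly all actives have a fitted effect of over 45% in size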
# * hit, by the source's call; i = inactive; ? = inconclusive; nt = not tested or not shown; [ ] = dose if it differs, or a comment. Sampled rows, rich in hits. Any-hit rate of the full collection: about 7.2%. Unless noted, calls follow the shape of the dose curve; as a rule, active = well fitted curve in the direction sought with a large enough effect; inconclusive = small, poorly fitted or top-dose-only effect, or another doubt; inactive = no such curve, though single readings can be large; an effect the other way counts as inactive or inconclusive. Unless noted, % is scaled to controls: 0 for no effect and ±100 for the full control effect; potency is read from the fitted curve at half-maximal effect.
SMILES,NIH3T3 tox,FLuc inh,SNCA viab count,NPR1 antag,HEK293 tox,SNCA expr inh
CC1(C)CN(C(=O)c2ncc(F)cc2F)CCC1(O)CN1CCOCC1 (configuration not stated),-8.4%,i,1.5%,2.0%,-2.4%,-1.1%
CC(C)(Cc1ccc2ccccc2c1)NC[C@@H](O)COc1cccc(Cl)c1C#N,nt,nt,9.1%,nt,nt,26.3%
Cc1ccc(NC(=O)Cn2c(-c3cccc(Cl)c3)nc(C)c(CCO)c2=O)cc1,39.8µM*,i,?,-3.5%,25.1µM*,-3.0%
O=C(CCC1CCCC1)N1CCC2(CCCCO2)CC1,-19.9%,?,7.3%,-14.1%,?,187.9%
Cc1cc(C)n(CC(=O)N2CCC(c3nc(CCOc4ccc(F)cc4)no3)C2)n1 (configuration not stated),?,i,-6.6%[12.5 µM],-16.4%,-25.0%,54.4%
CC1(c2ccccc2)N(Cc2ccc(O)cc2)C(=O)OC12CCN(Cc1ccncc1)CC2 (configuration not stated),-25.9%,i,11.8%,0.7%,?,-0.3%
O=C(c1ccccc1F)N1CCC2(CC1)CC(c1cccc(C(F)(F)F)c1)=NO2,?,nt,nt,nt,39.8µM*,nt
Cn1c(=O)n([C@H]2CCCN(C(=O)Nc3ccc4c(c3)OCCO4)C2)c2ncccc21,-20.4%,i,-3.9%,-4.2%,-9.7%,6.6%
CN(C)C(=O)c1cccnc1OC1CCN(C(=O)c2ccc(F)cc2)C1 (configuration not stated),-7.2%,i,0.3%,0.9%,3.3%,2.9%
Cc1ccc(N2Cc3c(NCCc4ccc(F)cc4)ncnc3N(C)CC2=O)cc1,35.5µM*,i,-30.0%,-0.3%,?,-20.9%
CCc1cccc(NC(=O)c2ccc3c(c2)N(C)C2CCCN2C3=O)c1 (configuration not stated),?,25.1µM*,7.0%[12.5 µM],0.0%,?,102.9%
COc1ccc(CN2CCC3(C2)C(=NC2CCCCC2)NC(=O)N3c2cccnc2)cc1 (configuration not stated),31.6µM*,nt,-2.0%,nt,i,?
c1ccc(CN2CCC[C@H]2c2nc(-c3ccc(-n4ccnc4)nc3)no2)cc1,?,i,-24.4%[87.6 µM],-3.3%[70.6 µM],89.1µM*,36.7%[87.6 µM]
O=C(Cc1cccs1)N1CCCN(CCc2ccccc2)c2ccccc21,31.6µM*,i,1.7%,-24.3%,?,-11.0%
N[C@H]1CCN2C(=O)c3cc(-c4ccc(Cl)cc4)ccc3NC(=O)[C@@H]2C1,31.6µM*,i,-14.6%[87.6 µM],0.1%[70.6 µM],39.8µM*,55.9%[87.6 µM]
O=C(c1cccnc1)N1CCCC1c1nc(CCOCC2CC2)no1 (configuration not stated),-8.3%,i,8.5%,12.3%,-4.2%,-4.0%
Cc1cccc(CNC(=O)Cc2ccc(N(Cc3ccccc3)C(=O)c3ccco3)cc2)c1,44.7µM*,i,-3.2%,-2.7%,?,-11.9%
Cc1nn(-c2ccccc2)c2c1C(C)N(C1CCN(C(=O)c3cccc(C(F)(F)F)c3)CC1)C2=O (configuration not stated),?,nt,nt,nt,44.7µM*,nt
CN(C)c1ccc(CN2Cc3[nH]cnc3C[C@H]2c2nc(-c3ccccc3)no2)cc1,?,39.8µM*,-9.4%[87.6 µM],-3.6%[70.6 µM],?,94.3%[87.6 µM]
COCCn1ccc2c(C3=CCOCC3)nc(-c3cccc4[nH]ccc34)cc21,50.1µM*,i,?,-1.3%[70.6 µM],28.2µM*,-19.5%[87.6 µM]
CC(C)NC(=O)NCc1nnc2n1C(C(=O)N1CCOCC1)CC2 (configuration not stated),i,nt,2.0%,nt,3.2%,10.2%
COc1cccc(CCC(=O)Nc2ccc(-c3nnc4n3CCCC4)cc2)c1,-0.9%,i,9.8%,1.7%,14.4%,-3.5%
Cc1ccc(C(=O)N2CCCCCCn3c(nnc3-c3ccc(F)cc3)CC2)cn1,-19.1%,i,-0.4%,-1.0%,-1.6%,-16.9%
COc1ccccc1-c1noc(-c2ccc(NC3CCCC3)c([N+](=O)[O-])c2)n1,nt,nt,-0.6%,nt,nt,142.5%
O=C(O)CCn1ncc2cc(OC3CCN(C(=O)CC4CC4)CC3)ccc21,?,i,3.6%[87.6 µM],2.1%[70.6 µM],i,1.2%[87.6 µM]
SMILES,NIH3T3 tox,FLuc inh,SNCA viab count,NPR1 antag,HEK293 tox,SNCA expr inh
CCOc1cccc2c1OC[C@@H]1CN(CC)C(=O)CCN(C(=O)c3cccc(OC)c3)[C@H]21,-29.2%,nt,nt,nt,?,nt
CC(C)c1nc2c(c(-c3ccc(O)cc3)n1)CCN(Cc1ccc(C(F)(F)F)cc1)CC2,39.8µM*,i,-7.6%,5.3%,35.5µM*,15.7%
c1ccc2oc([C@H]3CCN(C4CCOCC4)C3)nc2c1,i,79.4µM*,0.5%[87.6 µM],-2.9%[70.6 µM],-12.8%[230 µM],100.5%[87.6 µM]
COc1ccc(NC(=O)Cn2c(-c3ccccc3)nc(C)c(CCO)c2=O)cc1Cl,?,i,?,-24.3%,25.1µM*,?
COc1ccc(C(=O)N2CCC3(CC(c4cccc(C(F)(F)F)c4)=NO3)C2)cc1 (configuration not stated),?,nt,-19.0%,nt,?,-7.5%
CC(C)NC(=O)c1cnc2c(c1)N(C(=O)Cc1cccc(C(F)(F)F)c1)CCC2,?,i,-2.6%[87.6 µM],2.1%[70.6 µM],-16.2%[172 µM],0.2%[87.6 µM]
CCn1ccnc1CN(C)Cc1cn(-c2ccccc2C)nc1-c1ccc(OC)c(F)c1,?,i,-11.4%,1.3%,?,-15.3%
Cc1ccccc1COC1CN(C(=O)C2CC(=O)N(C(C)(C)C)C2)C1 (configuration not stated),-10.6%,i,0.0%,4.4%,-11.2%,0.7%
COc1ccc(F)cc1-c1ccc(CN2CCCCC2C(=O)N2CCc3ccccc3C2)cc1 (configuration not stated),39.8µM*,nt,nt,nt,31.6µM*,nt
Cc1c(CN(C)Cc2cccc(C(=O)Nc3ccc(C#N)cc3)c2)cnn1C,-29.3%,i,-5.8%,-12.0%,50.1µM*,-7.2%
Cc1ccccc1CN1CCC2(CC1)OC(=O)N(Cc1ccc(O)cc1)C2(C)c1ccccc1 (configuration not stated),31.6µM*,i,-19.1%,-25.1%,35.5µM*,-20.2%
O=C(NCCc1cccs1)c1cc2n(n1)CC(c1ccc(Cl)cc1)OC2 (configuration not stated),?,i,-0.6%,?,?,-36.0%
COc1ccccc1-c1ccc(CN2CCCCC2C(=O)NCc2ccccc2Cl)cc1 (configuration not stated),28.2µM*,nt,nt,nt,?,nt
